Results filed as inconclusive are left out. Calls of active or inactive are those of the source. Unless noted, calls come from the whole dose curve; as a rule, active = well fitted curve in the direction sought with a large enough effect in the repeat runs; inconclusive = weak or mixed curves; inactive = no such curve, though single readings can be large; an effect the other way counts as inactive or inconclusive.
How the values were obtained:
[1] = qHTS assay to identify small molecule antagonists of the estrogen receptor alpha (ER-alpha) signaling pathway using the BG1 cell line in the presence of 0.1 nM 17-beta-estradiol - cell viability counter screen (AID 1259241); note: nearly all actives have a fitted effect of over 40% in size; note: potency is the fitted concentration of half-maximal effect
In short: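 VM7Luc4E2, 4,000 cells/well, phenol red-free medium + 10% charcoal-stripped FBS; 24 hr plating; cpd + 0.1 nM E2 final, 22 hr 37C/5% CO2; CellTiter-Fluor 30 min, fluorescence.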

[2] = qHTS assay to identify small molecule antagonists of the androgen receptor (AR) signaling pathway using the MDA cell line in the presence of 0.5 nM R1881 - cell viability counter screen (AID 1259242); note: nearly all actives have a fitted effect of over 45% in size; note: potency is the fitted concentration of half-maximal effect
In short: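 Counter screen for cytotoxicity run in the same wells as the AR antagonist reporter screen: MDA-kb2 cells were treated 16 hr with test compounds and 0.5 nM R1881, then live-cell protease activity was measured by fluorescence.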

[3] = target: Estrogen receptor (Homo sapiens) (UniProt P03372); test: qHTS assay to identify small molecule antagonists of the estrogen receptor alpha (ER-alpha) signaling pathway using the BG1 cell line in the presence of 0.1 nM 17-beta-estradiol (AID 1259244); note: nearly all actives have a fitted effect of over 50% in size; note: potency is the fitted concentration of half-maximal effect
Sequence of Estrogen receptor (Homo sapiens) (P03372 whole entry, looked up): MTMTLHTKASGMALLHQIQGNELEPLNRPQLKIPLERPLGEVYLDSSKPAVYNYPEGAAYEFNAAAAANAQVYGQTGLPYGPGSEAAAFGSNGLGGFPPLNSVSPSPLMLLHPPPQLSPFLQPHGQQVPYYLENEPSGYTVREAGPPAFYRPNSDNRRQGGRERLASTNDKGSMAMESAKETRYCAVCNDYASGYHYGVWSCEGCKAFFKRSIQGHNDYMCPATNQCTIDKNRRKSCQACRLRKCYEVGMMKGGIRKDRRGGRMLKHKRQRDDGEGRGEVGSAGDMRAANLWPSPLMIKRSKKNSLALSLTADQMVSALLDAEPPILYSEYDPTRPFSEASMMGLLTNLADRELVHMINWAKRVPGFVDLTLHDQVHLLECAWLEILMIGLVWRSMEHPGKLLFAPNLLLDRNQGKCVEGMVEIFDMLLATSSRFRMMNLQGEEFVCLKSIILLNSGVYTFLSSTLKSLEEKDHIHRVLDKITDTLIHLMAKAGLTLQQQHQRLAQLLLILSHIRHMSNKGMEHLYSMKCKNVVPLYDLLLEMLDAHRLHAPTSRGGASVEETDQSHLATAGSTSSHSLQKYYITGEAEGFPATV
In short: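 Cells: VM7Luc4E2, endogenous ER-alpha, 4x ERE-luc stable. Pre-culture 5 d, phenol red-free, charcoal-stripped FBS. Plated 24 h, compound + E2 0.1 nM final, 22 h 37C/5% CO2. Readout ONE-Glo luminescence.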

[4] = qHTS assay to identify small molecule phospholipidosis (PLD) inducers (AID 1259344; active = well fitted curve in the direction sought with a large enough effect; an effect the other way counts as inactive or inconclusive)
In short: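 HepG2 cells on collagen I, attached 4 h at 37 C, were co-treated with compound and LipidTOX Red dye for 24 h at 37 C, then fixed with paraformaldehyde plus Hoechst 33342 and imaged by high-content microscopy for phospholipid accumulation.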

[5] = qHTS assay to identify small molecule HDAC inhibitors (AID 1259364); note: nearly all actives have a fitted effect of over 45% in size; note: potency is the fitted concentration of half-maximal effect
In short: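 Luminescence from a cell-permeant luminogenic class I/II HDAC substrate reports endogenous deacetylase activity in intact HCT-116 cells treated with compounds for 2 h.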

[6] = qHTS assay to identify small molecule HDAC inhibitors - cell viability counter screen (AID 1259365); note: series mostly up to about 92 µM; nearly all actives have a fitted effect of over 50% in size
In short: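 Luminescence from CellTiter-Glo, developed 30min at room temperature, reports viability of wild-type HCT-116 cells treated 2hr with compounds at 37 C and 5% CO2 after overnight plating.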

[7] = qHTS assay to identify small molecule agonists of the sonic hedgehog signaling (Shh) pathway - cell viability counter screen (AID 1259366); note: nearly all actives have a fitted effect of over 50% in size; note: potency is the fitted concentration of half-maximal effect
In short: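 Cytotoxicity counter screen run in the same wells as the Shh reporter assay. NIH/3T3 cells carrying a Gli1 response element–driven luciferase were treated with DMSO-dissolved compounds for 24hr, and live-cell protease activity was measured with CellTiter-Fluor.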

[8] = qHTS assay to identify small molecule agonists of the sonic hedgehog signaling (Shh) pathway (AID 1259368; calls by dose curve; note: nearly all actives have a fitted effect of over 15% in size; note: potency is the fitted concentration of half-maximal effect)
In short: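 3T3Gli1-Luc (NIH/3T3 clone, stable Gli1-Luc); 4 hr pre-incubation, then cpd in DMSO 24 hr, 37 C/5% CO2; luciferase reagent 30 min RT; luminescence.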

[9] = qHTS assay to identify small molecule antagonists of the sonic hedgehog signaling (Shh) pathway - cell viability counter screen (AID 1259367); note: nearly all actives have a fitted effect of over 55% in size
In short: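 NIH/3T3-derived Gli1-Luc reporter cells (2,000 per well) rested 4 hr at 37 C, then received DMSO compounds plus conditioned medium. After 23 hr of treatment, CellTiter-Fluor was added for 1 hr at 37C and fluorescence read.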

Measured: Potency

O=[N+]([O-])c1ccc(F)c([N+](=O)[O-])c1
inactive: [4] | [6] | [8]
active: [1] 17.4 µM | [2] 30.9 µM | [3] 27.6 µM | [5] 12.3 µM | [7] 24.6 µM

O=NN1CCNCC1
not listed: [4] | [8] | [9]
inactive: all other assays above

O=C=Nc1ccc(Cl)cc1
not listed: [4] | [5] | [9]
inactive: all other assays above

C=CCCl
not listed: [4]
inactive: all other assays above

CC(C)N(C(=O)COc1nnc(C(F)(F)F)s1)c1ccc(F)cc1
not listed: [4]
inactive: all other assays above

CN(C)c1ccc(N(C)C)cc1
active: [1] 61.3 µM | [3] 30.7 µM | [7] 24.4 µM | [8] 24.4 µM
inactive: [2] | [6]

CC1(C)CCC(Cc2ccc(Cl)cc2)C1(O)Cn1cncn1 (stereo not drawn)
active: [3] 61.1 µM
not listed: [4]
inactive: all other assays above

CCOP(=O)(OCC)O/C(=C/Cl)c1ccc(Cl)cc1Cl
not listed: [3]
inactive: all other assays above

CCN(C)N=O
not listed: [4]
inactive: all other assays above

ClCC(Br)CBr (stereo not drawn)
not listed: [4]
inactive: all other assays above

CN(N=O)c1ccc([N+](=O)[O-])cc1
not listed: [4]
inactive: all other assays above

COc1c(C(C)(C)C)cc([N+](=O)[O-])c(C)c1[N+](=O)[O-]
not listed: [4]
inactive: all other assays above

C=CC(=O)OCC(C)O (stereo not drawn)
not listed: [4] | [7]
inactive: all other assays above

CC(Cl)C(C)Cl (stereo not drawn)
not listed: [4]
inactive: all other assays above

C=C(C#N)CCC#N
not listed: [4]
inactive: all other assays above

— PubChem BioAssay (Tox21)
